Structures are written as SMILES. Activity calls are given as the source filed them.

Test [1] has as its system Human papillomavirus type 1a protein E7 (residues 44-93). In words: HPV1a E7 fragment binders on microarrays, primary screen, biochemical, small-molecule microarray, residues 44-93, 635 nm fluorescence (AID 1108).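 Further: E7 fragment applied at 1 µg/mL in TBST for 1 h at 4 C; score combines spot fluorescence with its signal to noise ratio.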 The note with it: small-molecule microarray binding, fluorescence 635 nm; higher = more signal.
Test [2] can be described thus: modulators of HCV replicon luciferase signal, primary screen, HCV replication inhibitor project, Huh7 cells, luciferase reporter (AID 1109).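 Further: huh7 hepatoma cells harbouring a luciferase neomycin HCV replicon reporter; luciferase luminescence as measure of HCV replicon replication; test concentration not given here.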 Particulars: 48 h, higher = more signal. (In general: In antiviral work, replicon cells carry a viral genome segment that copies itself.)
Test [3] deals with Left-right determination factor 2 (Homo sapiens) (UniProt O00292). The test is described as follows: LEFTY2 binders on small-molecule microarrays, primary screen, biochemical, small-molecule microarray, 635 nm fluorescence scan (AID 1110). The note with it: LEFTY2 binding, higher = more signal.
Sequence of Left-right determination factor 2 (Homo sapiens) (O00292 whole entry, looked up): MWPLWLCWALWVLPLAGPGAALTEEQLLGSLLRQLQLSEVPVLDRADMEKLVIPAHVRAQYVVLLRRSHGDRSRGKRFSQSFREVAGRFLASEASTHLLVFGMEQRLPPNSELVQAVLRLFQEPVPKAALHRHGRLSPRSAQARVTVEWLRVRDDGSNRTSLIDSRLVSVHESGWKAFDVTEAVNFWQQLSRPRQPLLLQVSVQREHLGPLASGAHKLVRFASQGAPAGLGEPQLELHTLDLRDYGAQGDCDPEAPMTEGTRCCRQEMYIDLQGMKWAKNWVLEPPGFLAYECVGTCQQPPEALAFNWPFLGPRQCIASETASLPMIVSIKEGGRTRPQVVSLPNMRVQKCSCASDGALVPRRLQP
Test [4] addresses Calmodulin-1 (Homo sapiens) (UniProt P0DP23). In words: CALM1 binders on microarrays, EGTA buffer, profiling panel, biochemical, small-molecule microarray, Cy5-labelled CALM1 (AID 1111).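 Further: labelled calmodulin applied in Tris saline Tween buffer holding calcium plus EGTA and DTT.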 Particulars: Cy5-CALM1 binding fluorescence, higher = more signal.
Test [5] shares this target. The test is described as follows: calcium-bound CALM1 binders on microarrays, profiling panel, artefact control for SMM control-protein annotation, biochemical, small-molecule microarray, Cy5-labelled CALM1, plus calcium (AID 1112).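 Further: score merges spot fluorescence with signal to noise from triplicate slides.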 Particulars: Cy5-CALM1 binding fluorescence, higher = more signal.
Test [6] is described as follows: small-molecule microarray binders of probe aWnt5a, primary screen, biochemical, biotinylated probe, 635/667 nm fluorescence (AID 1113).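 Further: score merges 667 nm fluorescence intensity with signal-to-noise per printed feature.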 The note with it: higher = more signal.
Test [7] can be described thus: small-molecule microarray binders of probe aShh, primary screen, biochemical, biotinylated probe, 635/667 nm fluorescence (AID 1114).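 Further: probe is biotin-labelled aShh protein from a stem cell growth factor screen; measures binding of labelled protein to compounds printed on the slide; score merges feature fluorescence at 667 nm with signal-to-noise.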 The note with it: higher = more signal.
Test [8] can be described thus: small-molecule microarray binders of probe aNog, primary screen, biochemical, biotinylated probe, 635/667 nm fluorescence (AID 1115).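 Further: probe is biotinylated aNog protein used at 0.15 µg/mL for 1 h at 4 C; z-score combines 667 nm fluorescence of each spot with its signal to noise.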 The note with it: higher = more signal.
Test [9] addresses Torsin-1A-interacting protein 1 (Homo sapiens) (UniProt Q5JTV8). In words: LAP1 binders from COS7 cell lysate, primary screen, small-molecule microarray, 635/667 nm fluorescence (AID 1116). The note with it: COS7-hLAP1 lysate binding, 635 nm fluorescence, higher = more signal.
Test [10] addresses Alpha-bungarotoxin (Bungarus multicinctus) (UniProt P60615). The test is described as follows: alpha-bungarotoxin binders on microarray, profiling panel, artefact control for SMM control protein annotation, biochemical, small-molecule microarray, Alexa647 label, 635/667 nm fluorescence (AID 1117). The note with it: alpha-BTX-A647 binding fluorescence, higher = more signal.
Test [11] addresses Albumin (Bos taurus) (UniProt P02769). The test is described as follows: bovine serum albumin binders on microarray, profiling panel, artefact control for SMM control protein annotation, biochemical, small-molecule microarray, Alexa647 label, 635/667 nm fluorescence (AID 1118).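 Further: score merges 667 nm emission intensity and signal-to-noise per printed compound spot.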 Particulars: BSA-A647 binding, fluorescence 635 nm, higher = more signal.
A short description of test [12]: small-molecule microarray binders of probe aXIP, primary screen, biochemical, NeuroSMM set, 635/667 nm fluorescence (AID 1119).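 Further: probe is the protein aXip251-270 applied at 1 µg/mL to compound-printed slides; binding of probe to printed compounds measured as 667 nm fluorescence plus signal to noise.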 Particulars: higher = more signal, called active from +8 up or from −8 down.
A short description of test [13]: small-molecule binders of probe aNOTCH3, primary screen, biochemical, small-molecule microarray, 635/667 nm fluorescence (AID 1120).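 Further: probe is a biotin-tagged antibody raised against NOTCH3 rather than NOTCH3 protein; score merges spot fluorescence near 667 nm with spot signal to noise.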 The note with it: higher = more signal.
The nature of test [14]: small-molecule binders of probe aNOTCH2, primary screen, biochemical, small-molecule microarray, 635/667 nm fluorescence (AID 1121).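 Further: score merges feature fluorescence read at 667 nm with its signal to noise.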 The note with it: higher = more signal.
Test [15] concerns the target Carbonic anhydrase 2 (Homo sapiens) (UniProt P00918). In words: CAII small-molecule binders, profiling panel, biochemical, small-molecule microarray, Alexa647-labelled CAII (AID 1122). The note with it: CAII-A647 binding fluorescence, higher = more signal.
Test [16] in a line: COS7 lysate on small-molecule microarray, probe aHis, 635 nm (AID 1123).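 Further: z-score combines 667nm fluorescence intensity with signal-to-noise per printed compound spot.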 Particulars: COS7 cell lysate, fluorescence, higher = more signal.
Test [17] can be described thus: compound binding in COS7 lysate, probe aLAP1, primary screen, cell lysate, small-molecule microarray (AID 1124).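 Further: lysate comes from COS7 cells expressing LAP1 and is applied at 0.3 µg/mL; score merges spot fluorescence near 667 nm with signal-to-noise over triplicate slides.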 The note with it: probe aLAP1, fluorescence, higher = more signal.
The subject of test [18] is Sam68 (KHDRBS1). In words: Sam68 small-molecule binders, primary screen, biochemical, small-molecule microarray, 635 nm fluorescence (AID 1125).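 Further: score merges 667 nm channel intensity with signal to noise over triplicate slides.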 Particulars: small-molecule microarray binding, higher = more signal.
Test [19] relates to Chordin-like protein 2 (CHRDL2). The test is described as follows: CHRDL2 small-molecule binders, primary screen, biochemical, small-molecule microarray, 635 nm fluorescence (AID 1126).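 Further: printed compound slides probed with Chrdl2 protein at 4 µg/mL for 1 h at 4 C; score merges 667 nm emission intensity with signal to noise over three replicate slides.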 Particulars: small-molecule microarray binding, fluorescence 635 nm; higher = more signal.
Test [20] addresses Concanavalin-A (Canavalia ensiformis) (UniProt P02866). The test is described as follows: ConA small-molecule binders, primary screen, artefact control for SMM control protein annotation, biochemical, small-molecule microarray, Alexa647 label, 635 nm (AID 1127).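 Further: z combines 667 nm emission intensity with signal-to-noise across three replicate slides.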 The note with it: ConA-A647 binding fluorescence, higher = more signal.

Sequence of Albumin (Bos taurus) (P02769 whole entry, looked up): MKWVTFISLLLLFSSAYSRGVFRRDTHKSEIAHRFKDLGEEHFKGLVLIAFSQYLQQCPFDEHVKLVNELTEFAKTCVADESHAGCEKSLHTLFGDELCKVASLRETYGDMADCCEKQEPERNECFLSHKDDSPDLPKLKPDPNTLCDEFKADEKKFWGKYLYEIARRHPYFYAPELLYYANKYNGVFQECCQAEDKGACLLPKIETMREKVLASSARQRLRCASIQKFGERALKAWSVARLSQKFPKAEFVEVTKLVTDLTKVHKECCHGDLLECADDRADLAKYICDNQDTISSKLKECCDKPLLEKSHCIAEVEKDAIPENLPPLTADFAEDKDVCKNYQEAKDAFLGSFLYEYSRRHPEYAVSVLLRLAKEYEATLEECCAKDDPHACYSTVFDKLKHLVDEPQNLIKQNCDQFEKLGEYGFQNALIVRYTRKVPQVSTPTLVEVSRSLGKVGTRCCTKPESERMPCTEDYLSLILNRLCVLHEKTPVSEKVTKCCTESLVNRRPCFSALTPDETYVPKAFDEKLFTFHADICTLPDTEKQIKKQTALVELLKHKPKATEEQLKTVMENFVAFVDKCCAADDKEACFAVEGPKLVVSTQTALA
Sequence of Alpha-bungarotoxin (Bungarus multicinctus) (P60615 whole entry, looked up): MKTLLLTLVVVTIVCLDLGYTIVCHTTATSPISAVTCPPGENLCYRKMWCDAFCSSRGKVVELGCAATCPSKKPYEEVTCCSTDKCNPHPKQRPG
Sequence of Concanavalin-A (Canavalia ensiformis) (P02866 whole entry, looked up): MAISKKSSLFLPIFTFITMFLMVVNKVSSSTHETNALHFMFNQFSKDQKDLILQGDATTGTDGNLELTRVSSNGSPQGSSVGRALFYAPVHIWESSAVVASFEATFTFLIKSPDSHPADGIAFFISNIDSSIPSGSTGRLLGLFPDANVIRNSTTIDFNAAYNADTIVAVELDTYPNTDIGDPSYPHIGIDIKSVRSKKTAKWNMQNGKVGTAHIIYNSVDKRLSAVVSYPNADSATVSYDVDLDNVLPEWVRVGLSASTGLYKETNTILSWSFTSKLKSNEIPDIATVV
Sequence of Torsin-1A-interacting protein 1 (Homo sapiens) (Q5JTV8 whole entry, looked up): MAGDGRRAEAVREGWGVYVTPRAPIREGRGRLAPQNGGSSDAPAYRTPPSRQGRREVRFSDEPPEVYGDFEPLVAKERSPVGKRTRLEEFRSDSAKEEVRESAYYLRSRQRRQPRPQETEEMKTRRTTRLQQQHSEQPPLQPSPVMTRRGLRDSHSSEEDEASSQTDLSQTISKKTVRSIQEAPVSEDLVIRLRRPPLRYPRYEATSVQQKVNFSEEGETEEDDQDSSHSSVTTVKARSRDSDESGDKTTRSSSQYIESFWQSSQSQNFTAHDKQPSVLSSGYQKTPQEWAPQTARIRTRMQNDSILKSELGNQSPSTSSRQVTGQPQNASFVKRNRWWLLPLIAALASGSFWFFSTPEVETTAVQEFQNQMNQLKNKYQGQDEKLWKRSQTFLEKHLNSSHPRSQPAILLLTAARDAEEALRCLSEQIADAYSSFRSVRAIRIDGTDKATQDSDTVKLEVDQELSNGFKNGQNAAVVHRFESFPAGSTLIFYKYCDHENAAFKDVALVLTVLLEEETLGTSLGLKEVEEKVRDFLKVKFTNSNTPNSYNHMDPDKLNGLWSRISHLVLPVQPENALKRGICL

`[N-]=[N+]=Nc1ccccc1C[C@]1(C(=O)O)N=C(c2ccc(OCCCO)cc2)O[C@H]1c1ccccc1`: the composite z-score in [1] is 1.36; in test [3] it was -1.07; in [4], 0.163; in test [5], 0.943; in test [6], 0.2; in [7], -0.0337. In addition, the composite z-score was 0.564 in test [8]; 0.764 in [9]; 0.618 in test [10]; 0.784 in test [11]; -0.0316 in test [13]; -0.121 in [14]. Besides, the composite z-score in test [15] is 0.601; in test [16], 2.58; in test [17] it was 0.266; in test [18] it was 0.822; in test [19], -1.09; in test [20] it was 0.552. Also, the z-score in [2] turned out to be 0.939. In addition, the composite Z-score in test [12] was 0.0778 (inactive).
Turning to `Cc1ccc(S[C@]2(C(=O)NCC(C)C)CC(=O)N(C3Cc4ccccc4C3)[C@@H]2c2ccc(CO)cc2I)cc1`, the composite z-score in test [1] was -0.117; in [3], -1.2; in test [4], -0.257; in [5], 0.27; in test [6] it was -0.125; in [7], -0.368. Moreover, the composite z-score in test [8] was 0.0862; in test [9], 0.273; in test [10], -0.324; in [11], -0.615; in [13], -0.323; in test [14], -0.188. In addition, the composite z-score was 0.398 in [15]; 0.554 in test [16]; -0.221 in test [17]; -0.383 in [18]; -1.65 in test [19]; -0.762 in test [20]. For the same compound, the z-score in test [2] was -1.33. Further, the composite Z-score in test [12] is -0.211 (inactive).
For the compound `CCCC=C(CCC)[C@@H](NS(=O)(=O)c1cccc2cccnc12)c1ccc(-c2ccccc2)cc1`, the composite z-score in test [1] worked out at 1.39; in test [3], 0.601; in test [4], 1.62; in test [5], 0.841; in test [6] it was 0.183; in test [7] it was 0.432. Further, the composite z-score in test [8] was -0.779; in [9], 0.765; in [10], 1.08; in [11] it was 0.723; in test [13] it was 0.438; in test [14] it was -0.0581. Moreover, the composite z-score is 0.666 in test [15]; 2.88 in test [16]; 0.0607 in test [17]; 1.31 in [18]; -0.677 in [19]; 1.14 in [20]. Also, in test [2], the z-score is -0.0261. For the same compound, in [12], the composite Z-score is 0.339 (inactive).
Consider `CN(C)CCCNC(=O)[C@@H]1c2ccccc2C(=O)N(C2CCCCC2)[C@H]1c1ccc(CO)cc1`, for which the composite z-score in test [1] was 1.44; in test [3] it was 1.17; in [4], 1.41; in [5], -0.179; in test [6] it was -0.0459; in test [7], 0.191. The composite z-score in test [8] was -0.312; in test [9], 0.87; in [10], 0.233; in [11] it was -0.706; in test [13], 0.303; in test [14], -0.0891. Besides, the composite z-score in [15] stood at 0.672; in test [16] it was 1.38; in [17], 0.337; in test [18], 1.29; in [19], 1.06; in test [20] it was 1.08. The compound also yielded a z-score in test [2] of -2.43. Besides, the composite Z-score in [12] is 0.245 (inactive).
Consider `C[C@]1(C(=O)NCC(F)(F)F)c2ccccc2C(=O)N(Cc2ccccc2)[C@H]1c1ccc(CO)cc1`, for which the composite z-score was -0.0857 in test [1]; -0.722 in test [3]; -0.21 in test [4]; 0.799 in [5]; -0.287 in test [6]; -0.147 in [7]. Besides, the composite z-score is -0.0799 in test [8]; 0.015 in [9]; -0.553 in [10]; -1.14 in [11]; -0.221 in test [13]; -0.123 in [14]. The composite z-score was 0.448 in [15]; -0.145 in test [16]; 0.498 in [17]; -1.22 in [18]; -1.7 in [19]; 0.0038 in test [20]. In addition, the z-score in test [2] was -0.501. The composite Z-score in test [12] is -0.222 (inactive).
Take `[N-]=[N+]=Nc1ccccc1C[C@@]1(C(=O)O)N=C(c2ccc(OCCCO)cc2)O[C@@H]1c1ccccc1N=[N+]=[N-]`: the composite z-score in test [1] is 1.26; in test [3] it was 0.0656; in [4], 2.45; in [5], 1.12; in test [6], -0.034; in test [7], 0.108. The composite z-score in [8] came to 1.27; in [9], 1.79; in test [10], 1.32; in test [11], 0.612; in test [13] it was 0.126; in [14] it was 0.13. In addition, the composite z-score in [15] was 0.457; in test [16] it was 2.49; in [17], 1.66; in test [18] it was 1.3; in test [19], -0.91; in test [20] it was 1.15. In [2], this compound registered a z-score of -1.26. Further, the composite Z-score in test [12] is 0.95 (inactive).
Consider `COC(=O)[C@@]1(Cc2ccc(OC)cc2)[C@H]2c3cc(C(=O)N4CCCC4)n(Cc4cc(C)n(C)n4)c3C[C@H]2CN1C(=O)c1ccccc1`, for which the composite z-score worked out at 0.712 in test [1]; 0.78 in [3]; 1.46 in test [4]; 0.81 in [5]; 0.23 in test [6]; 0.4 in [7]. The composite z-score turned out to be 0.352 in [8]; 1.21 in test [9]; 0.769 in test [10]; 1.09 in test [11]; 0.313 in test [13]; 0.446 in [14]. For the same compound, the composite z-score in test [15] is 0.962; in [16], 3.19; in test [17] it was 0.637; in [18] it was 1.32; in test [19] it was -1.19; in [20], 0.485. In test [2], this compound registered a z-score of -1.38. For the same compound, the composite Z-score in test [12] is 5.19 (inactive).
As to `C=C[C@@H](C)[C@H](O)c1ccc(OCCO)cc1`, the composite z-score in test [1] was -0.355; in [3], -2.31; in test [4] it was -0.912; in test [5], 0.521; in test [6], -0.262; in [7] it was -0.289. Moreover, the composite z-score is -0.446 in [8]; -0.73 in [9]; -1.16 in test [10]; 0.189 in [11]; -0.529 in [13]; -0.206 in test [14]. Further, the composite z-score in test [15] is 0.799; in [16], 0.28; in [17], -0.343; in test [18] it was -0.885; in test [19], -0.49; in test [20], -1.01. Besides, the z-score in test [2] was found to be 0.27. The composite Z-score in [12] is 0.0275 (inactive).
Regarding `COCCOC(=O)N1C(=O)[C@@]2(c3ccccc31)[C@H](c1ccccc1OCCO)N1[C@H](c3ccccc3)[C@H](c3ccccc3)OC(=O)[C@H]1[C@@H]2C(N)=O`, the composite z-score in [1] came to 1.19; in [3] it was 0.574; in test [4] it was 1.93; in [5], 0.208; in [6] it was 0.0317; in [7] it was 0.0121. Also, the composite z-score in test [8] is 0.389; in test [9] it was 1.29; in test [10] it was 1.14; in [11], 0.856; in [13], -0.0324; in test [14], -0.181. Also, the composite z-score in test [15] is 0.565; in test [16], 2.36; in [17], 1.01; in test [18], 1.3; in [19], 0.651; in [20] it was 1.18. Moreover, the z-score in test [2] was -2.76. The composite Z-score in test [12] was 1.26 (inactive).

(Values after PubChem BioAssay.)
